The structures appear in SMILES notation. Screen size: about 97,000 compounds; about 810 (0.84%) were called active. What follows is part of a selection rich in actives, with near analogues and random picks from the rest. Unmarked numbers belong to inactive results. No stated cut-off is given here; in the data, active means inhibition above about 19%; inactive means the rest.

This experiment deals with Focal adhesion kinase 1 (Homo sapiens) (UniProt Q05397). As to the kind of experiment: human PTK2 enzyme activity blockers – biochemical, primary screen (AID 727).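 Further: 0% = DMSO and 100% = reference compound high control.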 As to conditions: biochemical FAK kinase activity assay; hits give high values;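 tested at 7 µM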.
Focal adhesion kinase 1 (Homo sapiens), sequence (Q05397 whole entry, looked up): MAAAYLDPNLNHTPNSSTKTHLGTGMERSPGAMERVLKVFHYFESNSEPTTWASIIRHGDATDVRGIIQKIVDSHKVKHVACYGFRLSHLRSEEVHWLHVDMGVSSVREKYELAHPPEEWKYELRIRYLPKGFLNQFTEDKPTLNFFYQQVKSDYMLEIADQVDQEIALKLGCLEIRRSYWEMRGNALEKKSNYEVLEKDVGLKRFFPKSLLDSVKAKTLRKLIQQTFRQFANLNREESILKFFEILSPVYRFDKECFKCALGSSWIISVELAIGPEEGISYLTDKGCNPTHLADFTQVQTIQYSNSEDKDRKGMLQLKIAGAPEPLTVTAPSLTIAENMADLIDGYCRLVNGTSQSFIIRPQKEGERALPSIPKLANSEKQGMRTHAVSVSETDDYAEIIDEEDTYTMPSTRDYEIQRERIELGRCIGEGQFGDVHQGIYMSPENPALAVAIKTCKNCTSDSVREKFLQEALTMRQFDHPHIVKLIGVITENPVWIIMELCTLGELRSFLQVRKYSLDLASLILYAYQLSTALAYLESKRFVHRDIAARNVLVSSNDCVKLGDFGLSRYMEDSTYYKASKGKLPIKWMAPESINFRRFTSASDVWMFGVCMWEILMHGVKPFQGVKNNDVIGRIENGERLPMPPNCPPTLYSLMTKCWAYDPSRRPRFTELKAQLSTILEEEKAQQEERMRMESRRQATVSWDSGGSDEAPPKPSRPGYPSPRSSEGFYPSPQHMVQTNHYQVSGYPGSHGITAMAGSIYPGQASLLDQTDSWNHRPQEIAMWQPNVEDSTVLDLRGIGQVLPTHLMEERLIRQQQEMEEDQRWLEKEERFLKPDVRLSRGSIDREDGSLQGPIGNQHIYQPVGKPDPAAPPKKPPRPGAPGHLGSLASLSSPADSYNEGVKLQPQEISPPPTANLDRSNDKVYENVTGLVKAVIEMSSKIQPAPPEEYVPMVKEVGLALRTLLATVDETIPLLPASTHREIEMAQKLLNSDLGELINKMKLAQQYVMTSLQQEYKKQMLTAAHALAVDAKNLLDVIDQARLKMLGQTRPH
For orientation: inhibition means the drop in the measured response relative to a control, in per cent. In the case of `COc1cccc(/C=N/NC(=O)C(=O)N2CCCC2)c1`, the inhibition is -2.37%.
Then `O=C(Nc1cccc2ncccc12)c1ccc(-c2ccc(Cl)cc2Cl)o1`, with 9.2%; and `COc1ccccc1OCCNc1cc(N2CCOCC2)ccc1[N+](=O)[O-]`, with 0.07%; and `C[C@H](NC(=O)OC(C)(C)C)c1nnc(SCC(=O)Nc2ccc(Br)cc2)o1`, with -1.41%.
Then `CC(=C1C(=O)c2ccccc2C1=O)N1CCN(c2ccccn2)CC1`, with -0.27%; and `COc1ccc(C2Nc3ccccc3C(=O)N2Cc2ccccc2)cc1Cn1nnc2ccccc21` (stereo not given), with 1.35%; and `Cc1ccc(C(c2nnnn2CS(=O)(=O)c2ccc(C)cc2)N2CCC(C)CC2)cc1` (stereo not given), with -7.49%.
Regarding `CCCOc1ccc(NC(=O)C2CCCNC2=O)cc1` (stereo not given), the inhibition is 40.2% (active).
For `Cc1nn(C)c(Oc2ccccc2)c1CCNS(=O)(=O)c1ccc(F)cc1`, the inhibition is 0.76%.
For `CC(=NCc1ccc2c(c1)OCO2)C1=C(O)c2ccccc2C1=O`, the inhibition is 6.12%.
Then `CN(C)/C=C(\C#N)C(=O)c1cccnc1Oc1ccc(F)cc1F`, with -5.85%; and `Cc1ccc(S(=O)(=O)N(CC(=O)N/N=C/c2ccc(F)cc2)c2cccc3cccnc23)cc1`, with 3.64%; and `CC(=O)c1cccc(NC(=O)N2CCCC2C(=O)NCCc2ccccc2)c1` (stereo not given), with -0.1%.
Then `CN(Cc1ccccc1)C(=O)COc1ccccc1`, with -1.65%; and `Cc1c(NC(=O)c2cc(-c3ccc(Cl)s3)nc3ccccc23)c(=O)n(-c2ccccc2)n1C`, with 2.95%; and `Cc1ccc(OCC(=O)N/N=C/c2ccncc2)cc1`, with 1.58%.
`O=[N+]([O-])c1ccc(C=Nc2ccc(Cl)cc2Cl)s1`: the inhibition is 20.7% (active).
As for `Clc1ccccc1CSc1nnc(-c2ccco2)c(-c2ccco2)n1`, the inhibition was 31.9% (active).
Next, `Cc1ccccc1-n1c(C)cc(/C=N/NC(=O)c2ccc(CN3CCOCC3)cc2)c1C`: 5.57%; `Cc1nnc2sc(-c3ccco3)nn12`: 0.33%.
In the case of `Cc1cc(C)c2c3c(sc2n1)C(c1ccccc1)C(C#N)=C(N)O3` (stereo not given), the inhibition is 1.94%.
Then `C=CCn1c(=O)c2ccccc2n2c(SCC(=O)N3CCCc4ccccc43)nnc12`, with 5.22%.
Next, `Cc1ccc(-n2nc3ccc(NC(=O)/C=C/c4ccco4)cc3n2)cc1C`: 19.2% (active); `CCOC(=O)CSc1nc2ccc(C)cc2[nH]1`: -1.86%.
For `CCN(CC)S(=O)(=O)c1ccc2c3c(cccc13)C(=O)S2`, the inhibition is 36% (active).
Next, `CCOC(=O)c1cc(NC(=O)c2ccc(Cl)cc2)c(=O)oc1-c1ccccc1`: -2.61%; `Fc1ccc(-c2ccc(-c3nn4c(-c5ccco5)nnc4s3)o2)cc1`: 19.2% (active).
With `CCOC(=O)CNC(=O)CSc1nnnn1-c1cc(C)ccc1C`, the inhibition is -0.99%.
With `Cc1ccc2c(c1)N(CC(=O)N(Cc1ccccn1)Cc1ccco1)C(=O)C(C(C)C)O2` (stereo not given), the inhibition is 0.38%.
With `OC(CN=c1sc2ccccc2n1CC(O)COc1ccccc1)COc1ccccc1` (stereo not given), the inhibition is 0.61%.
Turning to `CCCCC(C(=O)OCC(=O)c1ccc(OC)cc1)N1C(=O)c2ccccc2C1=O` (stereo not given), the inhibition is 0.79%.
For `CCN(CC)S(=O)(=O)c1cc([N+](=O)[O-])ccc1NNC(=O)Nc1ccccc1`, the inhibition is 22.7% (active).
Next, `CCOC(=O)c1cnc(-c2ccccc2)nc1Oc1ccc(C)cc1`: 4.12%; `CCCc1ccc(OCc2ccc(C(=O)N/N=C/c3cccc([N+](=O)[O-])c3)o2)c(OC)c1`: 1.02%; `COC(=O)c1ccccc1NC(=O)CSc1nnnn1C`: -1.15%.
Next, `Cc1nn(-c2ccccc2)c(Cl)c1C(=O)Nc1ccccc1`: 1.43%; `CCCNC(=O)Nc1ccccc1C(=O)Nc1ccc(OC)cc1`: 4.85%.
Then `Cc1ccc(CNC(=O)COc2ccc(S(=O)(=O)NC(C)C)cc2)cc1`, with -1.67%; and `C/C=C/C(=O)OCC(=O)Nc1ccc(F)cc1Cl`, with -4.03%.
For the molecule `CC(c1ccccn1)N(CCN(C)C)C(=S)Nc1ccccc1F` (stereo not given), the inhibition was -1.18%.
Next, `Nc1c(-c2ccc(F)cc2)cnc2ncnn12`: 19.1% (active).
Next, `Cc1ccc(/C=N/NC(=O)Cn2nc(C)c(Br)c2C)o1`: -0.29%; `CCn1c(SCc2ccc(C)cc2)nnc1-c1nn(-c2ccccc2)ccc1=O`: 3.11%.
As for `COC(=O)/C(=C\Nc1ccccc1)NC(=O)c1ccc(Cl)cc1Cl`, the inhibition is 0.67%.
Then `O=C(O)CCC(=O)NCc1ccc(C(=O)O)cc1`, with -0.4%; and `CCOC(=O)c1c(NC(=O)CSc2nnc(CNc3ccc(C)cc3C)o2)sc(C)c1C`, with 0.35%; and `O=C(c1ccccn1)c1ncc(C(F)(F)F)cc1Cl`, with -4.84%.
As to `Cc1cccn2c(=O)c3cc(C#N)c(=O)n(CCCN4CCOCC4)c3nc12`, the inhibition is 2.6%.
Regarding `CCC(C)NC(=O)CCCc1ccccc1` (stereo not given), the inhibition was 2.61%.
Regarding `COc1ccc(NC(=O)ON=C2c3ccccc3-c3ccccc32)cc1`, the inhibition was 35% (active).
Next, `Cc1no[n+]([O-])c1COc1ccccc1/C=C1\NC(=S)NC1=O`: 1.38%; `CN(C)CCNC(=O)Nc1cccc(Cl)c1Cl`: -0.62%; `CCOC(=O)C1=C(CN2CCc3ccccc32)NC(=O)NC1c1cc(C)ccc1C` (stereo not given): 4.94%.
With `COc1ccc(C2C=C(c3ccc(Br)cc3)Nc3nc(NS(C)(=O)=O)nn32)cc1` (stereo not given), the inhibition is -9.88%.
Then `O=C1CCN(C(=O)Nc2ccccc2)N1`, with -0.01%; and `Cn1c2ccccc2n2c(=O)c(=O)n(CC(=O)c3ccc(F)cc3)nc12`, with -3.16%.
In the case of `Cc1nc(NNC(=O)c2ccccc2)cc(-c2ccccc2)n1`, the inhibition is -0.62%.
Next, `CCc1ccccc1NC(=O)CSc1nnc([C@@H](NC(=O)OC(C)(C)C)C(C)CC)o1` (stereo not given in full): 25.9% (active); `Cc1ccc(S(=O)(=O)/N=C(/Nc2ccccn2)c2ccc(Cl)cc2)cc1`: -9%; `CCCC(C)C(=O)Nc1ccc(NC(C)=O)cc1` (stereo not given): 0.18%.
Consider `COc1ccc(C2C(C#N)=C(/N=C/N3CCOCC3)OC3=C2C(=O)CC(C)(C)C3)cc1OC` (stereo not given), for which the inhibition is 0.22%.
Next, `CNC(=O)c1csc(-c2ccccc2)n1`: -0.71%; `CC(C)N1C(=S)SC(C)(C)C1n1oc(=O)n(-c2ccc(Cl)c(Cl)c2)c1=O` (stereo not given): 1%.
Next, `O=c1c2ccccc2nc2n1C(CSCc1ccccc1)CS2` (stereo not given): 7.02%; `Cc1[nH]c2ccccc2c1C(=O)COC(=O)C(C)C`: -1.84%.
Consider `CCOc1ccc(C(O)Cn2c(=N)n(CCN3CCCCC3)c3ccccc32)cc1` (stereo not given), for which the inhibition is 0.54%.
Next, `CN(CC(=O)Nc1cccc2c1CCCC2)S(=O)(=O)c1ccc(Cl)cc1`: 2.06%; `O=[N+]([O-])c1ccc(Oc2ccc(F)cc2Br)c2ccncc12`: 19.1% (active).
In the case of `Cn1cccc1C(=O)Nc1nccs1`, the inhibition is 25.5% (active).
Regarding `CS(=O)(=O)Nc1cccc(C2=NN(S(=O)(=O)c3ccccc3)C(c3cccs3)C2)c1` (stereo not given), the inhibition is 1.03%.

Source of the values: PubChem BioAssay AID727 (The Scripps Research Institute Molecular Screening Center, 2007).
